Our source for the Potency, outcome and max response values is PubChem BioAssay (NCATS).

Values without a mark were called inactive. Records with an inconclusive call do not appear. The source made the active and inactive calls. Unless noted, calls come from the whole dose curve; as a rule, active = well fitted curve in the direction sought with a large enough effect; inconclusive = small, poorly fitted or top-dose-only effect, or another doubt; inactive = no such curve, though single readings can be large; an effect the other way counts as inactive or inconclusive.

The nature of assay [1]: S16 Schwann cell PMP22 intronic element firefly luciferase assay (AID 624032).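 Note: plate controls were DMSO for no effect and PTC124 positive control mean for full effect; nearly all actives have a fitted effect of over 30% in size.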 In outline: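 Luciferase reporter of PMP22 intronic-element expression in stably transfected S16 rat Schwann cells, read by ONE-Glo luminescence after 24 h compound exposure at 37 C. Activity scaled between DMSO (0%) and positive-control PTC124; concentration-effect curves quality-classified.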

Another assay relates to W2. Description: qHTS profiling for inhibitors of Plasmodium falciparum proliferation (AID 504749). Note: nearly all actives have a fitted effect of over 60% in size. Note: potency is the fitted concentration of half-maximal effect. The settings on record: P. falciparum in erythrocytes, SYBR Green DNA, 72 h; series mostly up to 28.7 µM. The gist of the method:
(§1)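 In a 72 h erythrocytic culture (37 C, humidified, 5% CO2) at 2.5% hematocrit and 0.3% starting parasitemia, compounds were tested; SYBR Green I in detergent lysis buffer stained parasite DNA overnight.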
For orientation: qHTS replaces the single test concentration by a dilution series.

The next assay has as its system ATS95. The description is as above. The following applies: P. falciparum in erythrocytes, SYBR Green DNA, 72 h; series mostly up to 28.7 µM. The gist of the method: as §1
Another assay relates to CP260. Described as above. The settings on record: P. falciparum in erythrocytes, SYBR Green DNA, 72 h; series mostly up to 28.7 µM. The gist of the method: as §1
A further assay has as its system DIV17. Described as above. The following applies: P. falciparum in erythrocytes, SYBR Green DNA, 72 h; series mostly up to 28.7 µM. The gist of the method:
as §1

A further assay has as its system P93_24. The assay is described as above. The following applies: P. falciparum in erythrocytes, SYBR Green DNA, 72 h; series mostly up to 28.7 µM. In outline: as §1
In a further assay the test system is TAB109. Described as above. The settings on record: P. falciparum in erythrocytes, SYBR Green DNA, 72 h; series mostly up to 28.7 µM. The gist of the method:
as §1

For a further assay, the system named is TAB165. Described as above. The following applies: P. falciparum in erythrocytes, SYBR Green DNA, 72 h; series mostly up to 28.7 µM. In outline:
as §1

Assay [2] addresses Luciferin 4-monooxygenase (Photinus pyralis) (UniProt P08659). Description: Biochemical firefly luciferase enzyme assay for NPC (AID 624030).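 Note: purified P. pyralis luciferase at 10 nM with luciferin and ATP substrate; 0% = DMSO and -100% = full luciferase inhibition by PTC124 control; nearly all actives have a fitted effect of over 70% in size.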 In outline: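 Direct inhibition of firefly luciferase enzyme (10 nM final, 50 mM Tris Acetate) assessed by luminescence within 5 minutes. Percent activity scaled between DMSO and PTC124 positive control, with concentration-effect curves classified by fit quality and response.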

The test system of another assay is 7G8. As to the kind of experiment: qHTS profiling for inhibitors of Plasmodium falciparum proliferation (AID 504749). Note: nearly all actives have a fitted effect of over 60% in size. Note: potency is the fitted concentration of half-maximal effect. The following applies: P. falciparum in erythrocytes, SYBR Green DNA, 72 h; series mostly up to 28.7 µM. The gist of the method:
as §1

Assay [3] can be described thus: Inducers of the Endoplasmic Reticulum Stress Response (ERSR) in human glioma: Validation (AID 504836). Note: 0% is about no effect. The gist of the method:
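ERSR induction read as luciferase luminescence (Bright-Glo, 10 min at room temperature) in stably transfected human U87-MG glioma cells exposed to compounds for 16 h, using GRP78 as sensor.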

Assay [4] concerns the target Peroxisome proliferator-activated receptor delta (Homo sapiens) (UniProt Q03181). As to the kind of experiment: qHTS assay for small molecule agonists of peroxisome proliferator-activated receptor delta signaling (AID 588534; calls by dose curve;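 note: 0% = DMSO basal wells and 100% = positive control agonist at 10 µM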). In outline:
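Titration series tested in agonist mode on beta-lactamase reporter cells; 18 hrs at 37 C after a 5 hr pre-incubation. Readout: CCF4 fluorescence, 2 hrs RT. Hill equation gives EC50 and maximal response.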

In assay [5] the target is Vitamin D3 receptor (Homo sapiens) (UniProt P11473). Description: qHTS assay for small molecule antagonists of vitamin D receptor signaling (AID 588541; calls by dose curve;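 note: receptor activated by calcitriol during compound treatment; % is set by controls: 0 for no effect and ±100 for the full control effect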). In outline:
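Antagonist-mode beta-lactamase reporter assay: HEK293T VDR-UAS-bla cells were exposed to titrated compound alongside 1-alpha,25-dihydroxyvitamin D3 at 3 nM final for 16 h. Values were normalized to the 50 nM agonist control and DMSO basal, with IC50 and efficacy from Hill equation fits.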

In assay [6] the target is Thyroid hormone receptor beta (Homo sapiens) (UniProt P10828). Description: qHTS assay for small molecule agonists of thyroid hormone receptor beta signaling (AID 588545; calls by dose curve). The gist of the method:
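HEK 293 TR-UAS-bla; agonist mode; 18 hrs, 37 C; CCF4, ex 405/em 460 and 530 nm; norm. T3 10 nM = 100%, DMSO = 0%; Hill fit → EC50, efficacy.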

In assay [7] the target is Retinoic acid receptor RXR-alpha (Homo sapiens) (UniProt P19793). Description: qHTS assay for small molecule antagonists of retinoid X receptor alpha signaling (AID 588546; active = well fitted inhibition curve with a large enough effect in the signal ratio, with a control signal flat, not every such curve was filed as active; the % refers to the signal ratio; note: % is set by controls: 0 for no effect and ±100 for the full control effect). The settings on record: HEK293T RXRa-UAS-bla, beta-lactamase ratio, antagonist mode. In outline: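 Beta-lactamase reporter inhibition, read as CCF4 fluorescence ratio (ex 405, em 460/530 nm) after 2 h at RT. HEK293T UAS-bla cells, 2500/well, were stimulated with 9-cis-RA at 500 or 100 nM final alongside test compound for 18 h at 37 C.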
Retinoic acid receptor RXR-alpha (Homo sapiens), sequence (P19793 whole entry, looked up): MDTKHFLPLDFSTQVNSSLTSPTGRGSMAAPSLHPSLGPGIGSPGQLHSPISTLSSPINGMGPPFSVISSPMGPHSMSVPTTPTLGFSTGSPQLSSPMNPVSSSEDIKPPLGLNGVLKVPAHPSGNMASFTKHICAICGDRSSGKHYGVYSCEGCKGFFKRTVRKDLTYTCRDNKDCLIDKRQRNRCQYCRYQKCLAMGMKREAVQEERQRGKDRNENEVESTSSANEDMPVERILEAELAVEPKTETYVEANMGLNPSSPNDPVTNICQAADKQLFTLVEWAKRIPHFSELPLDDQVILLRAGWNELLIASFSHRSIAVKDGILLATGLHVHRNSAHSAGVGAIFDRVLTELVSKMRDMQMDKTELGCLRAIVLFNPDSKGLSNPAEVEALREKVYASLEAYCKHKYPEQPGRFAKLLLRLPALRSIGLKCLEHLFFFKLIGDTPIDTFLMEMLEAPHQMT

Assay [8] has as its target Peroxisome proliferator-activated receptor alpha (Homo sapiens) (UniProt Q07869). Description: qHTS assay for small molecule agonists of the peroxisome proliferator-activated receptor alpha (PPARalpha) signaling pathway (AID 651778). Note: % of control where 0% means no effect. The settings on record: PathHunter PPARalpha complementation, chemiluminescence, 6 h; max response: active compounds read high. The gist of the method: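 Chemiluminescence from complemented enzyme reported PPARalpha activation in cells after 6 hr of compound treatment at 37 C. The detection reagent was incubated for 60 min at room temperature, and compounds were scored as agonists.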

A short description of assay [9]: qHTS assay for small molecule agonists of the antioxidant response element (ARE) signaling pathway measured by Nrf2-dependant transcriptional activity - cell viability counter screen (AID 720653; active = well fitted curve in the direction sought with a large enough effect in the repeat runs; an effect the other way counts as inactive or inconclusive; note: % is set by controls: 0 for no effect and ±100 for the full control effect). The settings on record: ARE-bla HepG2 viability, CellTiter-Glo ATP luminescence, 16 h; max response: active compounds read low. In outline: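 Cytotoxicity counter screen: intracellular ATP quantified by CellTiter-Glo luminescence in the same ARE-bla HepG2 plates, after 16 h compound exposure and a 2 h beta-lactamase substrate step.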

Luciferin 4-monooxygenase (Photinus pyralis), sequence (P08659 whole entry, looked up): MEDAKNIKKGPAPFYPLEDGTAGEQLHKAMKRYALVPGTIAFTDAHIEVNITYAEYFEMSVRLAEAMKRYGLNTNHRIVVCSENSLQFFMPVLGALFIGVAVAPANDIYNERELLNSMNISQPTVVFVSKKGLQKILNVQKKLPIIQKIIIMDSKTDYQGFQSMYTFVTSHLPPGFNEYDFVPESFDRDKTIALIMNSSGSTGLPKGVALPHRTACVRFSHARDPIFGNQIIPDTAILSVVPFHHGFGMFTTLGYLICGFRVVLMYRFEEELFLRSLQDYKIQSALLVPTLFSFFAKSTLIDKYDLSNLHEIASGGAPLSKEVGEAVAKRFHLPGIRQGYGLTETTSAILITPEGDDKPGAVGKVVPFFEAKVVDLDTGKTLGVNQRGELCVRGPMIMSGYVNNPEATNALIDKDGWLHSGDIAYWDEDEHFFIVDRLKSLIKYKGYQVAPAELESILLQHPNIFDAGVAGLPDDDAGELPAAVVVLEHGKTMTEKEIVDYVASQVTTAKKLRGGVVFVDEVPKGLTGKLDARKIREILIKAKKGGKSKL
Peroxisome proliferator-activated receptor alpha (Homo sapiens), sequence (Q07869 whole entry, looked up): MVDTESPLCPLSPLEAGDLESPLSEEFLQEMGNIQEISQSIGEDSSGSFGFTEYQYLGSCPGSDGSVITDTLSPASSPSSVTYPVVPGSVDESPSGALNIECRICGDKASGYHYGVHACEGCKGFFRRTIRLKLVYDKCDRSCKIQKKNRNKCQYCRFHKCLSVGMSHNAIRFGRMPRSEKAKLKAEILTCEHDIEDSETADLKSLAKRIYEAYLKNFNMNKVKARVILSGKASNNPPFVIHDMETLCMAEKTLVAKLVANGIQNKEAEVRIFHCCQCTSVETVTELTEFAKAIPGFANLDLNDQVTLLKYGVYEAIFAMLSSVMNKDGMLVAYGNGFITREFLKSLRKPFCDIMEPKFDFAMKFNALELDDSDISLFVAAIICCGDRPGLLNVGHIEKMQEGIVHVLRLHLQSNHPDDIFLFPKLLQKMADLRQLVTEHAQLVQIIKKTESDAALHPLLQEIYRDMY
Thyroid hormone receptor beta (Homo sapiens), sequence (P10828 whole entry, looked up): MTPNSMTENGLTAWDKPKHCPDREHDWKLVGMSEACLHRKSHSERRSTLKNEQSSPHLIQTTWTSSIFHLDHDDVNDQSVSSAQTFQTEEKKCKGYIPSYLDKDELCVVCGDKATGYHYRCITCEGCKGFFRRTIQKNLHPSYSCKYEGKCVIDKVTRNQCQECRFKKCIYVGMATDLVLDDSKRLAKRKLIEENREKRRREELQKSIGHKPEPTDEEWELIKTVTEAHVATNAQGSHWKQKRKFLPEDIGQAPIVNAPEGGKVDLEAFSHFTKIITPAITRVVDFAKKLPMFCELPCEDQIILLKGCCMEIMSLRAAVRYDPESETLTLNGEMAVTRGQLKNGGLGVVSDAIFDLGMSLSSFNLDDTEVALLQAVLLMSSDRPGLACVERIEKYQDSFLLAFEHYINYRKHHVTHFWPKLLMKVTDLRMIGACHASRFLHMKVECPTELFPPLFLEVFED
Vitamin D3 receptor (Homo sapiens), sequence (P11473 whole entry, looked up): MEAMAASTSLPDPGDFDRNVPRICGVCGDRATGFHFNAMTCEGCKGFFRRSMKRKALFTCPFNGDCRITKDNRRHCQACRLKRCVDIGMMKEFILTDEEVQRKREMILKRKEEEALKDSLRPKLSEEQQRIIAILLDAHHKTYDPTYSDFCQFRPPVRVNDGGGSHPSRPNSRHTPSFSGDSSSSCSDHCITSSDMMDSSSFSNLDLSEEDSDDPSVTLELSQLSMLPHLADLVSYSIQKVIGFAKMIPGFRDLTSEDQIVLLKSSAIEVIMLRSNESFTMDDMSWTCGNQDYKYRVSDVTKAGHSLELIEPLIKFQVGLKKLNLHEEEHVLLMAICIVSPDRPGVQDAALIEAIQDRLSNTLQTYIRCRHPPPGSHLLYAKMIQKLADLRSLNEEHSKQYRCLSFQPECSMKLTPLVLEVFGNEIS
Peroxisome proliferator-activated receptor delta (Homo sapiens), sequence (Q03181 whole entry, looked up): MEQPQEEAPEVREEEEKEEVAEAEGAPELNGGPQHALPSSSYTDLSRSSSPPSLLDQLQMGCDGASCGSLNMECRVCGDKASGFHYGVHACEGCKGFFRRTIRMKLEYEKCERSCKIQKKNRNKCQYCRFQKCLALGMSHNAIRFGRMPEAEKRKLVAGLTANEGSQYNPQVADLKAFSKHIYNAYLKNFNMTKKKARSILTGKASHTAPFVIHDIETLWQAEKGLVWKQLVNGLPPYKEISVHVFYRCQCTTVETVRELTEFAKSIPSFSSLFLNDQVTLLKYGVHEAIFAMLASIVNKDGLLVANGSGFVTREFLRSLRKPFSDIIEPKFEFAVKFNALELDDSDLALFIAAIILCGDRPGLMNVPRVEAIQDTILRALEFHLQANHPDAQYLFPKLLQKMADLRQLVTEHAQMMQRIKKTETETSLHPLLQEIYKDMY

With `CN(C)C1C(=O)C(C(N)=O)C(=O)C2(O)C(=O)C3C(=O)c4c(O)cccc4C(C)(O)C3C(O)C12` (centres undefined), the Potency result in assay [1] is “inactive”. In addition, the Potency in the assay on W2 is 6750 nM (active).
As to `C#C[C@]1(O)CC[C@H]2[C@@H]3CCC4=CC(=O)CCC4(C)[C@H]3CCC21C` (some centres undefined), the Potency result in the assay with ATS95, in the assay on CP260, in the assay with DIV17, in the assay with P93_24, with TAB109 and in the assay on TAB165 was “inactive” throughout. For the same molecule, the Potency result with W2 was “inactive”.
For `CCC/C=C/C=C/C(=O)OC1/C(=C/C(=O)OC)CC2CC(C(C)O)OC(=O)CC(O)CC3CC(OC(C)=O)C(C)(C)C(O)(CC4C/C(=C/C(=O)OC)CC(/C=C\C(C)(C)C1(O)O2)O4)O3` (centres undefined), the Potency result in assay [2] and in [1] was “inactive” each time. Further, the Potency is 708 nM (active) in the assay with 7G8; 2510 nM (active) in the assay with ATS95; 2820 nM (active) in the assay with CP260; 953 nM (active) in the assay with DIV17; 2240 nM (active) in the assay with P93_24; 2510 nM (active) in the assay with TAB109. For the same molecule, the Potency in the assay on TAB165 is 1410 nM (active); in the assay on W2, 953 nM (active).
For `CCN(CC)C(=O)N[C@@H]1C=C2c3cccc4[nH]cc(c34)C[C@H]2N(C)C1`, the Potency entry in assay [2] is “inactive”. Also, the Potency in the assay with 7G8 was 8910 nM (active); with DIV17, 10700 nM (active); with P93_24, 7940 nM (active); in the assay with TAB165, 12600 nM (active); with W2, 5360 nM (active).
As for `CC(C)CCC(=O)OC1CCC2C3CCC4=CC(=O)CC[C@]4(C)C3CC[C@]12C` (some centres undefined), the Potency in the assay on 7G8 was 10000 nM (active); in the assay on CP260, 11200 nM (active). In the assay on DIV17, the Potency result was “inactive”.
For `O=[N+]([O-])OC1CO[C@H]2C(O[N+](=O)[O-])COC12` (some centres undefined), the Potency entry in the assay on 7G8, in the assay on ATS95, in the assay with CP260, with DIV17, in the assay with P93_24 and with TAB109 was “inactive” each time. In addition, the Potency entry in the assay on TAB165 and in the assay with W2 was “inactive” in each case.
Turning to `CC(Cc1ccccc1)N(C)C` (centres undefined), the Potency result (in [1]; in the assay on ATS95; in the assay on CP260; in the assay on DIV17; with P93_24; in the assay on TAB109) was “inactive” in each case. For the same molecule, the Potency result with TAB165 was “inactive”.
For `CCC(=O)OC1(c2ccccc2)CCN(C)CC1C` (centres undefined), in assay [2], the Potency result is “inactive”. Also, in the assay with W2, the Potency was 3790 nM (active).
`O=C1CC2OCC=C3CN4CC[C@]56c7ccccc7N1C5C2[C@H]3C[C@H]46` (some centres undefined): the Potency was 11200 nM (active) with 7G8, 11200 nM (active) in the assay on CP260 and 3380 nM (active) in the assay with W2. Further, the Potency result in the assay with DIV17 is “inactive”.
Take `COC(C(=O)C(O)C(C)O)C1Cc2cc3cc(OC4CC(OC5CC(O)C(OC)C(C)O5)C(OC(C)=O)C(C)O4)c(C)c(O)c3c(O)c2C(=O)C1OC1CC(OC2CC(OC3CC(C)(O)C(OC(C)=O)C(C)O3)C(O)C(C)O2)C(O)C(C)O1` (centres undefined): the Potency in the assay with 7G8 is 112 nM (active); in the assay on ATS95, 708 nM (active); in the assay on CP260, 126 nM (active); in the assay with DIV17 it was 2690 nM (active); in the assay on P93_24, 794 nM (active); in the assay with TAB109 it was 794 nM (active). The Potency with TAB165 was 794 nM (active); with W2, 426 nM (active).
Regarding `CSc1ccccc1N1CCN(CCCCCC(=O)NC2CCCc3ccccc32)CC1` (centres undefined), the result in assay [3] was inactive.
On to `O=C(c1ccc(Cl)cc1)N1CCN(c2ccc([N+](=O)[O-])c3ncccc23)CC1`, for which the result in assay [3] was inactive.
On the same count and under the same terms, the result for `COc1ccccc1N1CCN(CCN(C(=O)c2ccc(I)cc2)c2ccccn2)CC1` reads “inactive”.
As to `O=C1CC2OCC=C3CN4CCC56c7ccccc7N1C5[C@H]2[C@H]3C[C@H]46` (some centres undefined) (tested in a mixture with another compound), the Potency entry in the assay on ATS95, in the assay on P93_24 and in the assay with TAB165 was “inactive” throughout.
In the case of `CC(C)=CC1C(C(=O)OCc2coc(Cc3ccccc3)c2)C1(C)C` (centres undefined), in assay [4], the molecule was called inactive. Besides, the Potency entry (in assay [5]; in assay [6]; in assay [1]; with ATS95; in the assay with CP260; with P93_24) was “inactive” in each case. In addition, the Potency result in the assay with TAB109 is “inactive”. The max response in assay [7] was 3.05%; in [8], -0.283%; in assay [9] it was -23.8%.
